# Source: ChEMBL document CHEMBL1857833, “Screening and optimization of specific chemical series against human African Trypanosomiasis (HAT)”
# The campaign covered roughly 4,400 compounds. About 390 (8.9%) showed an effect of 50% or more. The full list was thinned out, with strong results kept by preference.
# Tested on: Trypanosoma brucei
# Experiment: DNDI: Inhibition of Human African Trypanosomiasis, SBRI 427, in vitro at 2 ug.mL-1
# Format: functional
row,Compound,% inhibition
1,CCc1ccc(Oc2ccc(/C(=N/O)NCc3c(F)cccc3F)cn2)cc1,22%
2,CC(C)c1ccc(N/C(=N\O)c2ccc(Oc3ccc4oc5ccccc5c4c3)nc2)cc1,25%
3,CN(CCc1ccccn1)Cc1coc(-c2ccccc2Cl)n1,10%
4,CC1CC(N/C(=N\O)c2ccnc(Oc3cc(Cl)ccc3Cl)c2)CC(C)(C)C1 (stereo not given),9%
5,O/N=C(\NCC1CCCO1)c1cccnc1Oc1ccc(-n2cncn2)cc1 (stereo not given),24%
6,CC1(C)Cc2cccc(Oc3ccc(/C(=N/O)NCC4CCCCC4)cn3)c2O1,34%
7,CSc1ccc(Oc2nc(C)ccc2/C(=N/O)NC2CCc3ccccc32)cc1C (stereo not given),21%
8,COc1ccc(CCN(C)Cc2coc(-c3cc(OC)c(OC)c(OC)c3)n2)cc1OC,9%
9,Cc1ccc(Oc2nc(C)ccc2/C(=N/O)NCC(C)C)c(C)c1,20%
10,Cc1ccc(/C(=N/O)NCC2CCCCC2)c(Oc2c(F)c(F)cc(F)c2F)n1,12%
11,CCC(CC)N/C(=N\O)c1ccc(C)nc1Oc1ccc(C)cc1C,34%
12,Cc1cc(C)cc(CN/C(=N\O)c2cccnc2Oc2c(F)c(F)cc(F)c2F)c1,-3%
13,Cc1ccc(Oc2ncccc2/C(=N/O)NCc2cc(F)ccc2F)c2c1CCC2,28%
14,COc1cccc(CN/C(=N\O)c2cccnc2Oc2ccc(Cl)cc2)c1,98%
15,CCc1nccn1Cc1coc(-c2cccc(OC)c2)n1,-9%
16,COc1cccc(-c2nc(CN3CCN(c4ccccc4OC)CC3)co2)c1,-9%
17,N#CCCN(Cc1coc(-c2ccc(F)cc2)n1)c1ccccc1,-10%
18,Cc1ccc(/C(=N/O)NCCN2CCCC2)c(OCc2cccc(F)c2)n1,-12%
19,CCc1ccc(Oc2ncccc2/C(=N/O)n2ccnc2)cc1,3%
20,Cc1ccc(-c2nc(CNC3CCN(Cc4ccccc4)C3)co2)cc1 (stereo not given),17%
21,Fc1cccc(-c2nc(CN3CCCCCC3)co2)c1,5%
22,O/N=C(\NCc1cc(F)cc(F)c1)c1ccc(Oc2c(F)c(F)cc(F)c2F)nc1,10%
23,N#CCCN(Cc1coc(-c2ccc(Cl)cc2Cl)n1)C1CCCCC1,3%
24,COc1ccc(-c2nc(CNC3CCN(Cc4ccccc4)CC3)co2)cc1,97%
25,CCOc1ccc(-c2nc(CNC3CC(C)CC(C)(C)C3)co2)cc1 (stereo not given),99%
26,CCC(C)(C)N/C(=N\O)c1ccc(Oc2cc(C)cc(C)c2)nc1,95%
27,CCC(C)(C)N/C(=N\O)c1cccnc1OCC(C)(C)C,11%
28,Cc1ccc(/C(=N/O)NC2CCc3ccccc32)c(Oc2ccc(F)c(F)c2)n1 (stereo not given),20%

row,Compound,% inhibition
1,CCC(CC)N/C(=N\O)c1cccnc1OCC1CCCCC1,98%
2,N/C(=N\O)c1ccc(Oc2cc(Cl)ccc2Cl)nc1,10%
3,Clc1ccccc1-c1nc(CNCCN2CCOCC2)co1,2%
4,CC(CNCc1coc(-c2ccccc2Cl)n1)c1ccccc1 (stereo not given),-5%
5,O/N=C(/c1ccnc(Oc2ccc(F)c(Cl)c2)c1)N1CCSC1,-2%
6,CCN(CCC#N)Cc1coc(-c2ccc(C(F)(F)F)cc2)n1,-3%
7,COc1ccccc1CN/C(=N\O)c1ccc(C)nc1Oc1ccc(C)cc1C,40%
8,Cc1ccc(/C(=N/O)NCC2CC2)c(Oc2ccc3oc4ccccc4c3c2)n1,5%
9,Cc1cc(C)cc(CN/C(=N\O)c2cccnc2Oc2ccc(C)c3c2CCC3)c1,69%
10,CC1CC(N/C(=N\O)c2cccnc2Oc2cc(Cl)ccc2Cl)CC(C)(C)C1 (stereo not given),99%
11,CC(CCc1ccccc1)NCc1coc(-c2ccc(F)cc2)n1 (stereo not given),17%
12,Cc1cccc(-c2nc(CNCc3ccncc3)co2)c1,-16%
13,Clc1ccc(-c2nc(CN3CCN(Cc4ccccc4)CC3)co2)c(Cl)c1,12%
14,O/N=C(\NCc1ccncc1)c1ccc(Oc2cccc(F)c2)nc1,50%
15,COc1ccc(Oc2ncccc2/C(=N/O)NCC(C)(C)C)cc1,98%
16,C#CC1(NCc2coc(-c3ccccc3Cl)n2)CCCCC1,-12%
17,CCOc1ccccc1-c1nc(Cn2ncc3c2CCCC3)co1,12%
18,CCC(C)(C)N/C(=N\O)c1ccnc(Oc2cccc(F)c2)c1,1%
19,CC1CCCN1/C(=N\O)c1ccc(Oc2ccc3ccccc3c2)nc1 (stereo not given),99%
20,Cc1ccc(Oc2nc(C)ccc2/C(=N/O)NCc2c(F)cccc2F)cc1,13%
21,Cc1ccc(/C(=N/O)N2CCCc3ccccc32)c(Oc2ccc3ccccc3c2)n1,15%
22,Cc1ccc(/C(=N/O)NCC(C)(C)C)c(Oc2cccc(F)c2)n1,99%
23,COc1ccc(Oc2nc(C)ccc2/C(=N/O)NCC2CC2)cc1,24%
24,Fc1ccc(-c2nc(CNCCN3CCCCC3)co2)cc1,-17%
25,COc1ccc(Oc2ncccc2/C(=N/O)NC2CCc3ccccc32)cc1 (stereo not given),97%
26,O/N=C(/c1ccnc(Oc2ccc(F)c(F)c2)c1)N1CCCCCC1,12%
27,COCC(C)NCc1coc(-c2ccccc2C)n1 (stereo not given),9%
